Measured values from PubChem BioAssay (NCI).
Values joined by “and” are separate entries in the source; they are usually repeats but may differ in a detail not shown here. Equal entries are not always repeated. Compounds without any hit were thinned out: in the full panel of roughly 79,000, 15% have a hit. Cut-off read from the data, not from the text of the source: active = growth inhibition above about 70%; inactive = the rest. Where a SMILES comes first, the peptide text is derived from it. [ ]: non-standard residue; d: D form. The star is where a group is joined. ξ: configuration not given here. ξF = NC(Cc1ccccc1)C(=O)O; Cbz = O=C(OCc1ccccc1)*; Aib = CC(C)(N)C(=O)O

Legend:
[1] = NCI Yeast Anticancer Drug Screen. Data for the rad50 strain (AID 155);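 note: 0% = growth of vehicle-only cultures of the same strain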; details: S. cerevisiae rad50 strain growth inhibition, hits give high values; at 50.0 µM unless noted
How it was run: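 Compounds were tested on a yeast strain with an engineered DNA damage repair alteration; the reported value is growth inhibition normalised to vehicle treatment.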

[2] = NCI Yeast Anticancer Drug Screen. Data for the mec2-1 strain (AID 157); details: S. cerevisiae mec2-1 strain, hits give high values; at 50.0 µM unless noted
How it was run: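 Test agents were screened against the mec2-1 yeast strain, with defined DNA repair or cell cycle alteration. Growth was scored as inhibition against vehicle-only controls.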

[3] = NCI Yeast Anticancer Drug Screen. Data for the sgs1 mgt1 strain (AID 161);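 note: 0% = growth of cultures given vehicle only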; details: S. cerevisiae sgs1 mgt1 strain, hits give high values; at 50.0 µM unless noted
How it was run: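 Inhibition of yeast growth, normalised to vehicle-treated controls, is reported for a strain bearing genetic alterations in DNA damage repair.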

[4] = NCI Yeast Anticancer Drug Screen. Data for the cln2 rad14 strain (AID 165);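 note: 0% = growth equal to vehicle treated cultures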; details: S. cerevisiae cln2 rad14 strain, hits give high values; at 50.0 µM unless noted
How it was run: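 Growth of compound-exposed yeast (cln2 rad14 genotype) measured and expressed as inhibition relative to vehicle.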

[5] = NCI Yeast Anticancer Drug Screen. Data for the bub3 strain (AID 167); details: S. cerevisiae bub3 mutant strain, hits give high values; at 50.0 µM unless noted
How it was run: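 Growth of a checkpoint-deficient yeast mutant is measured after compound exposure. Values represent inhibition relative to vehicle.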

[6] = NCI Yeast Anticancer Drug Screen. Data for the mlh1 rad18 strain (AID 175); details: S. cerevisiae mlh1 rad18 strain growth inhibition, hits give high values; at 50.0 µM unless noted
How it was run: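 In this whole-cell yeast screen, a strain with altered DNA damage repair is challenged with compound, and its growth is measured against matched vehicle-treated controls.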

Measured: growth inhibition

CCOC(=O)C(=O)Nc1c(C)cccc1C(C)(C)C
inactive: [1] -22.1% | [2] -30.4% | [3] -4.35% | [4] 3.55% | [5] -16.8% | [6] -7.05%

CCOC(=O)C1(C#N)C(C#N)(C#N)C1(CC)CC (stereo unspecified)
inactive: [1] -11.2% | [2] 19.6% | [3] -1.55% | [4] 10.3% | [5] -6.4% | [6] -20.8%

CCCSc1nn2cc(NC(=O)OC)nc2s1
inactive: [1] -13.5% | [2] -8.7% | [3] -3.75% | [4] -24.5% | [5] 7.05% | [6] -6.5%

CC(=O)Nc1ccccc1C(C#N)Cc1ccccc1 (stereo unspecified)
inactive: [1] 13.3% | [2] 5.55% | [3] 14.1% | [4] -32.4% | [5] 1.15% | [6] 8.95%

N#CC1C(c2ccc(Cl)cc2)C(C(N)=O)C(=O)NC1(O)c1ccccc1 (stereo unspecified)
inactive: [1] -1.45% | [2] -5.4% | [3] 8.45% | [4] 8.95% | [5] 4.15% | [6] 15.6%

CC(O)C(O)C(O)C(O)c1nc2ccccc2[nH]1 (stereo unspecified)
inactive: [1] -18.4% | [2] -3.35% | [3] -20.6% | [4] -37% | [5] 4.35% | [6] 9.9%

C/C(CC1=CCCCC1)=N\NC(N)=O
inactive: [1] -18.4% | [2] -17.9% | [3] -20.9% | [4] -27.9% | [5] -4.65% | [6] -12.7%

Nc1nc2ncn(CCO)c2c(=O)[nH]1
inactive: [1] 9.4% | [2] 1.95% | [3] 2.8% | [4] -0.65% | [5] 3.35% | [6] 16.4%

NCC(O)C(O)C(O)CO (stereo unspecified)
inactive: [1] 6.15% | [2] -6% | [3] -1.3% | [4] -20% | [5] 9.1% | [6] -8.8%

Cc1ccc(S(=O)(=O)NC(CCC(=O)N2CCOCC2)C(=O)O)cc1 (stereo unspecified)
inactive: [1] -18.1% | [2] -4% | [3] 7.15% | [4] -57.9% | [5] 24.8% | [6] 8.6%

O=S=Nc1c(Cl)cc(Cl)cc1Cl
inactive: [1] 1.1% | [2] -20.1% | [3] 1.55% | [4] -18.6% | [5] 11.7% | [6] -0.6%

O=C1OC(/C=C/c2ccccc2)=NC/1=C\c1ccc2c(c1)OCO2
inactive: [1] -4.95% | [2] 18.9% | [3] -16.4% | [4] -21.1% | [5] -1.85% | [6] -19.8%

Cc1cc(C)c(CC(C)C)c(C)c1
inactive: [1] 1.85% | [2] 6.25% | [3] 17.4% | [4] 31.4% | [5] 2.4% | [6] -2.45%

Cc1ccc(S(=O)(=O)NN=C2C3C=CC2CC3)cc1
inactive: [1] 11.8% | [2] -2.3% | [3] 2.55% | [4] 6.25% | [5] 2.7% | [6] 4.75%

O=C(O)CCNc1ccc(Cl)cc1[N+](=O)[O-]
inactive: [1] 25.8% | [2] 26.8% | [3] 30.4% | [4] 16.1% | [5] 34.9% | [6] 25.8%

COC(=O)C1=C2C3(O)CC4CC5C3CCC(C)N5C24C2CCCC(OC)C2C1OC(=O)c1ccccc1 (stereo unspecified)
inactive: [1] -2.1% | [2] -27.1% | [3] 17.9% | [4] 8.9% | [5] 0.7% | [6] 24.1%

O=C(O)c1cc(C(=O)O)cc(C(=O)O)c1
inactive: [1] -1.55% | [2] -16.2% | [3] -8.1% | [4] -56.9% | [5] -3.05% | [6] -30.1%

COc1ccc2nc3ccccc3c(NCCC[N+](C)(C)[O-])c2c1[N+](=O)[O-]
inactive: [1] -6.4% | [2] -16.4% | [3] 3.45% | [4] -34.1% | [5] -13.1% | [6] -7.55%

CCOC(=O)CC(=O)Cc1ccccc1
inactive: [1] -23.3% | [2] -16.6% | [3] -6.25% | [4] -43.8% | [5] -13.2% | [6] -19.1%

CN1CCN(C2c3ccccc3OC(C)(C)C2O)CC1 (stereo unspecified)
inactive: [1] -23.9% | [2] -14% | [3] -14.8% | [4] -25.8% | [5] -15.7% | [6] 8.8%

COC(=O)N/N=C(/CCCC(=O)Nc1cccc([N+](=O)[O-])c1)C(C#N)c1ccc(CC#N)cc1 (stereo unspecified)
inactive: [1] -3.55% | [2] -0.1% | [3] -13.6% | [4] 1.8% | [5] 6.65% | [6] -3.3%

CCOC(=O)Cc1ccc(N(CCO)CCO)cc1
inactive: [1] 5.15% | [2] 7.4% | [3] 22.8% | [4] -0.2% | [5] 12.9% | [6] 5.55%

Cn1cnc2ncnc(Cl)c21
inactive: [1] 1.85% | [2] -3.45% | [3] 9.8% | [4] -19.1% | [5] -52.1% | [6] -26.9%

CCOC(=O)CSCC(C)C(=O)OC (stereo unspecified)
inactive: [1] -0.3% | [2] -0.5% | [3] -2.7% | [4] 7.2% | [5] 2.5% | [6] 2.25%

c1ccc(-c2nc3ccccc3s2)cc1
inactive: [1] 25.2% and 18.6% | [2] -22.4% and -0.5% | [3] 24.1% and -17.9% | [4] 23.8% and -20.2% | [5] 8.55% and -4.35% | [6] 40.4% and 2.6%

Clc1ccc(Oc2ncnc3nc[nH]c23)cc1
inactive: [1] 3.6% | [2] 5.75% | [3] 2.85% | [4] -1.35% | [5] -1.5% | [6] 23.5%

COCC(C)OC(=O)COc1ccccc1 (stereo unspecified)
inactive: [1] 1.05% | [2] -21.6% | [3] -10.4% | [4] -46.5% | [5] -4.35% | [6] -6.65%

CN(N)c1nc(N)c(C#N)c(C#N)c1C#N
inactive: [1] -16.8% | [2] -22.5% | [3] -4.9% | [4] 11.7% | [5] -2.65% | [6] 3.9%

C=C1C(=O)O[C@@H]2O[C@@]3(C)CC[C@H]4[C@H](C)CC[C@@H]1[C@@]24O3
inactive: [1] 26.6% | [2] 26.9% | [3] 52.1% | [4] 22% | [5] 12.2% | [6] 40.5%

Cc1ccc(Nc2nc(N)nc3c2ncn3C2OC(CO)C(O)C2O)cc1 (stereo unspecified)
inactive: [1] 25.8% | [2] 2.6% | [3] 7.85% | [4] -3.75% | [5] 18.6% | [6] 7.35%

CC(=O)OC1CC2CC1C1OC21 (stereo unspecified)
inactive: [1] -2.25% | [2] -15.3% | [3] -22.1% | [4] -1.8% | [5] -11.7% | [6] -6.65%

CC(=O)NC1=NC(=O)/C(=C/c2ccccc2Cl)N1C
inactive: [1] -45.7% | [2] -53.8% | [3] -10.9% | [4] 8% | [5] -8.85% | [6] 28.6%

O=C(Nc1ccc(S(=O)(=O)Nc2nccs2)cc1)c1ccncc1
inactive: [1] -0.05% | [2] -11.3% | [3] 22.3% | [4] 19.1% | [5] 28.3% | [6] 12%

Cc1cc(C)c2ccc(Cl)nc2n1
inactive: [1] -6.75% | [2] 0.55% | [3] -7.35% | [4] 9.35% | [5] -4.35% | [6] 6.1%

O=C(Nc1ccccc1C(F)(F)F)C(c1ccccc1)c1ccccc1
inactive: [1] 19.5% | [2] 12.2% | [3] 8.15% | [4] 9.55% | [5] 10.8% | [6] 3.35%

COC(=O)C(C)(C)NC(=O)C(Cc1ccccc1)NC(=O)C(C)(C)NC(=O)OCc1ccccc1 (stereo unspecified) (Cbz-[Aib]-[ξF]-[Aib]-OMe)
inactive: [1] 18.9% | [2] 4.8% | [3] -6.2% | [4] 23.1% | [5] 12.4% | [6] -1.2%

Nc1sc(=S)[nH]c1-c1ccccc1
inactive: [1] 20.1% | [2] 10.7% | [3] -24.9% | [4] -30.8% | [5] -11% | [6] 11.1%

CCOC(=O)C(C#N)(CC(=O)OC)C(c1cccc2ccccc12)c1cccc2ccccc12 (stereo unspecified)
inactive: [1] 10.9% | [2] -12.7% | [3] 12.7% | [4] 21% | [5] -7.15% | [6] 13.8%

CCC(CC)C(O)C(C)C(C)O (stereo unspecified)
inactive: [1] 1.3% | [2] -8.8% | [3] -10.6% | [4] 4.8% | [5] -11.2% | [6] -4.75%

N/N=C1/CCN2CCCc3cccc1c32
inactive: [1] 11.2% | [2] 2.75% | [3] 1.25% | [4] -27.4% | [5] -19.4% | [6] 10.1%

OCC#CC#CCO
inactive: [1] -3.7% | [2] -7.45% | [3] 8.75% | [4] -1.05% | [5] -15.8% | [6] -1.45%
